Source: PubChem
A selection: hits, their analogues and other compounds. The true share with any hit is near 2.1%.
KLF5 inhibitor = suppresses KLF5 promoter-driven expression | DLD-1 KLF5 promoter-luciferase reporter, luminescence | inhibition, % at 5 µM | 0.23% of 290,000 active | AID 1700;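 active means inhibition above a per-plate limit of that plate's mean compound inhibition plus 3 SD, cut at about 60% in these data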;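 further: 0% = DMSO wells and 100% = LY294002 at 200 µM; higher means less KLF5 promoter-driven luciferase light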
Ba/F3 V617F tox = loss of viability in JAK2V617F-driven Ba/F3 cells. Ba/F3 EpoR-JAK2V617F viability, ATP luminescence. inhibition, % at 5.6 µM. 1.1% of 220,000 active. AID 1446;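 active means inhibition above the campaign mean plus 3 SD over all tested compounds, cut at about 24% in these data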;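 further: cytokine-independent growth of Ba/F3 cells driven by EpoR plus mutant JAK2; 0% = DMSO-treated cells and 100% = JAK inhibitor I control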
APP 5UTR inh = APP translation inhibition; SH-SY5Y APP 5'UTR-luciferase reporter, luminescence; inhibition, % at 2 µM; 0.82% of 190,000 active;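 active means inhibition above a set limit, derived from the sample mean plus 3 SD, cut at about 45% in these data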
IEC-6 cytotox = kills IEC-6 intestinal cells in KLF5 counter-screen; AID 1825; IEC-6 cytotoxicity, luminescence viability; 0.78% of 290,000 active; inhibition, % at 5 µM; in the data active means inhibition above about 22%;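 further: 0% = plate median of test compound wells and 100% = cytotoxic reference compound wells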
BaF3 tox = parental Ba/F3 viability inhibition as JAK2V617F counter-screen | 1.1% of 220,000 active | inhibition, % at 5.6 µM | CellTiter-Glo ATP luminescence;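 active means inhibition above a per-campaign cutoff, the mean inhibition of all tested compounds plus 3 SD, cut at about 27% in these data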;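 further: 0% = DMSO wells and 100% = JAK Inhibitor I control wells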
aSyn 5UTR inh = 5' untranslated region of α-synuclein, MLPCN primary screen | alpha-synuclein 5'UTR reporter, inhibitor activity | inhibition, % (tested at 7.5 µM) | 0.82% of 300,000 active; in the data active means inhibition above about 60%;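 further: H4 neuroglioblastoma cells stably carrying SNCA 5'UTR luciferase fusion; 0% = DMSO wells and 100% = positive control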
BaF3 parental 2 = counter-screen for JAK2V617F inhibitors: parental Ba/F3 viability inhibitors; shares compounds with Ba/F3 V617F tox; CellTiter-Glo luminescence; cells kept alive by added IL-3; inhibition, % at 5.6 µM; 31% of 580 active; AID 1520;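 active means cell growth inhibition above the hit limit set in the earlier mutant JAK2 cell screen, cut at about 27% in these data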;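 further: plate controls were DMSO-treated cells for no effect and JAK Inhibitor I control wells for full effect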
JAK2V617F conf = confirmation: loss of viability in JAK2V617F-dependent Ba/F3 cells | shares compounds with Ba/F3 V617F tox | Ba/F3 EpoR-JAK2V617F viability, CellTiter-Glo luminescence | inhibition, % at 5.6 µM | 66% of 580 active | AID 1521;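 active means mean inhibition above the hit cutoff derived in the earlier primary screen, cut at about 25% in these data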;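 further: 0% = DMSO-treated cells and 100% = JAK inhibitor I control wells; higher means lower luminescence from reduced cell ATP and viability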
* hit, by the source's call; ? = inconclusive; / = not tested or not shown.

SMILES | KLF5 inhibitor | Ba/F3 V617F tox | APP 5UTR inh | IEC-6 cytotox | BaF3 tox | aSyn 5UTR inh | BaF3 parental 2 | JAK2V617F conf
COCCNC(=O)CN(C(=O)c1ccc(N2CCCC2)nc1)c1ccccc1 | -30 | 64* | 2 | 1 | 9 | / | -4 | -5
CC1(C)CC(=O)C(C(=S)Nc2ccc(F)cc2)=C(NCCN2CCOCC2)C1 | -10 | 2 | 3 | -2 | 6 | -9 | / | /
CC1=CC(C)(C)Nc2ccc(OC(=O)c3ccco3)cc21 | -12 | 43* | 37 | -4 | 0 | 13 | 37* | 83*
CC(C)N1CCc2c(sc(NC(=O)CN3C(=O)c4ccccc4C3=O)c2C(N)=O)C1 | -25 | -1 | -10 | -1 | 6 | 12 | / | /
C=CCOc1c(Br)cc(CNc2ccc3[nH]c(=O)[nH]c3c2)cc1OCC | -1 | 32* | 3 | 8 | 8 | 3 | 35* | 74*
CCc1nnc(N/N=C/c2ccc(-c3ccc([N+](=O)[O-])cc3)o2)n1N | -16 | 1 | 14 | 10 | 6 | -13 | / | /
CCC(C)C(=O)Nc1c2c(nc3c1CCC3)CCCC2 (stereo unspecified) | -6 | 32* | 15 | 8 | 18 | 4 | -6 | -20
Cc1cc(NC(=O)c2sccc2C)n(-c2nc3ccccc3[nH]2)n1 | -26 | 84* | 8 | -10 | 3 | 26 | -5 | -4
Nc1ccc2c(c1)C(=O)C(=O)c1ccccc1-2 | -58 | 44* | 88* | 5 | 14 | 130* | 107* | 99*
Cc1cccc(N2CCN(Cc3cn(C)nc3-c3ccccc3F)CC2)n1 | 24 | 24* | 74* | 54* | 18 | -8 | 76* | 97*
Cc1c(C(=O)Nc2ccc(S(=O)(=O)N(C)C3CCN(C)CC3)cc2)oc2c(Cl)cccc12 | / | / | / | / | / | -52 | / | /
COc1ccc(C(=O)OCC(=O)NCc2ccccc2)c(OC)c1OC | -28 | 103* | -22 | -4 | 5 | 8 | -5 | -4
CCOC(=O)Cn1nc(NC(=O)COc2ccc(F)cc2)cc1C | -11 | / | / | -1 | / | -5 | / | /
COc1ccccc1NC(=O)N1CCCC1 | -13 | 5 | 0 | 1 | 4 | 3 | / | /
Cn1ncc(Br)c1N1C(=O)CCC1=O | -10 | -2 | / | 2 | -4 | 3 | / | /
CCCc1nc([N+](=O)[O-])c(S(=O)(=O)c2ccccc2)n1CC(C)C | -16 | 29* | 10 | 13 | 4 | -18 | -4 | 33*
CCOc1ccc(Br)cc1CC(=O)O | -15 | 4 | -5 | -1 | 2 | 4 | / | /
COc1ccc(N2CC(C(=O)NCCc3ccc(Cl)cc3)CC2=O)cc1 (stereo unspecified) | -5 | / | / | 5 | / | 17 | / | /
Cc1ccc(NS(=O)(=O)c2ccc3c(c2)n(C)c(=O)n3C)c(C)c1 | -5 | / | / | 1 | / | 3 | / | /
O=C(CCl)Nc1ccc(-c2ccccc2)cc1 | -31 | 19 | 23 | -5 | 3 | -20 | / | /
Cc1nn(-c2ccccc2)c(C)c1NC(=O)COc1ccc2ccccc2c1 | 9 | 90* | -3 | 2 | 4 | 20 | -5 | -5
Cc1ccc(S(=O)(=O)N(C)C)cc1NC(=O)CCNC(=O)c1ccco1 | -30 | / | / | -2 | / | 10 | / | /
COc1ccc(C2=Nn3c(nnc3C3CCCCC3)SC2)cc1OC | 4 | 25* | -14 | 8 | 10 | 16 | 13 | 51*
CCOc1ncccc1C(=O)N1CCN(C(=O)c2ccccc2)CC1 | -28 | -6 | -5 | -4 | 0 | -10 | / | /
COc1ccc(/C=N/n2cnc3c([nH]c4ccc(F)cc43)c2=O)cc1CN1CCCC1 | 28 | 40* | / | 0 | 15 | 17 | 11 | 30*
SMILES | KLF5 inhibitor | Ba/F3 V617F tox | APP 5UTR inh | IEC-6 cytotox | BaF3 tox | aSyn 5UTR inh | BaF3 parental 2 | JAK2V617F conf
CCOc1cccc2sc(N(CCCN(C)C)C(=O)c3ccc(S(=O)(=O)N(C)Cc4ccccc4)cc3)nc12 | -22 | / | / | 1 | / | ? | / | /
CCOC(=O)N1CCN(C(=O)c2cc(-c3ccc(OCC)cc3)nc3ccccc23)CC1 | 6 | 68* | 78* | 24* | 20 | -13 | 69* | 94*
O=c1[nH]c2ccccc2cc1CN(Cc1ccco1)S(=O)(=O)c1ccccc1 | 1 | / | / | -3 | / | 5 | / | /
CCOC(=O)c1ccc(NC(=S)NCCC2=CCCCC2)cc1 | 5 | 81* | 12 | 3 | -3 | 4 | -5 | -14
CCCn1c(CC)nc([N+](=O)[O-])c1S(=O)(=O)c1ccccc1 | 3 | 49* | 14 | 5 | 8 | -14 | -2 | 70*
Cc1ccc(-n2ncc3c2CC(C)(C)CC3NC(=O)CCn2cncn2)cc1 (stereo unspecified) | -45 | / | / | 3 | / | -7 | / | /
CCn1c(NN)nc2sc3c(c2c1=O)CCC3 | -30 | -5 | -6 | -8 | 4 | / | / | /
Cc1c(Nc2ncccc2C(=O)O)cccc1C(F)(F)F | / | / | / | / | / | -2 | / | /
Cc1cc(NC(=O)COC(=O)c2ccc(S(=O)(=O)N3CCCC3)cc2)no1 | -18 | -1 | -8 | -1 | 5 | 7 | / | /
Cc1ccc2cc(CCNC(=O)CC(C)C)c(=O)[nH]c2c1 | -33 | 69* | -16 | 7 | 8 | 7 | -3 | -2
CCC1CN(C(=O)N2CCC(C(=O)NCc3ccc(F)cc3)CC2)c2ccccc2O1 (stereo unspecified) | 9 | / | / | -4 | / | 6 | / | /
Cc1ccc(NC(=S)N(CCCN2CCC(C)CC2)Cc2ccco2)cc1C | -27 | 25* | 5 | -4 | 14 | -4 | 29* | 46*
Clc1ccc(-n2nnnc2Sc2ncnc3sccc23)cc1 | 0 | 26* | 92* | 4 | 1 | 30 | 1 | 88*
Cc1ccccc1CNc1ccc(C(CC(N)=O)NC(=O)c2ccccc2)cc1[N+](=O)[O-] (stereo unspecified) | / | / | / | / | / | 22 | / | /
CC(NC(=O)C12CC3(C)CC(C)(CC(C)(C3)C1)C2)C(=O)O (stereo unspecified) | -29 | -1 | -15 | 8 | 2 | -4 | / | /
Cc1ccccc1-c1nn(-c2ccc(F)cc2F)cc1CNCCCN(C)C | -34 | 26* | -3 | 4 | 10 | 15 | 3 | 21
CC(C)(C)c1ccc(OCc2ccc(C(=O)NCc3cccnc3)o2)cc1 | -97 | 1 | -86 | 2 | 8 | -133 | / | /
CCCn1c(SCC(=O)NC2CCCc3ccccc32)n[nH]c1=O (stereo unspecified) | -7 | 57* | -2 | 1 | 8 | -3 | -2 | -3
CCOC(=O)C1(Cc2ccccc2C(F)(F)F)CCN(C2CCN(C(C)C)CC2)CC1 | -5 | 73* | 9 | 17 | 16 | / | 14 | 42*
